Data: PubChem BioAssay AID2825 (Sanford-Burnham Center for Chemical Genomics, 2010)
Out of some 330,000 compounds screened, about 1,300 (0.39%) were called active. The sample holds actives, similar compounds and a random draw of the others, so the mix is not that of the screen. Unmarked numbers belong to inactive results.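 The calls were made as follows: active = inhibition of 50% or more; inactive = inhibition below 50%.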

test: NALP3 inflammasome inhibitors in reconstituted yeast, primary screen, luminescence, uHTS (AID 2825); details: Yeast reconstituted NLRP3/ASC/caspase-1, beta-gal luminescence, 24 h; at 10 µM; stronger effect = higher value;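 also: plate controls were induced DMSO wells for no effect and uninduced yeast grown without galactose for full effect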

| Structure (SMILES) | inhibition |
| --- | --- |
| Cc1ccc(-c2cn(S(=O)(=O)c3cccc([N+](=O)[O-])c3)nc2N)cc1 | -10.8% |
| Cc1c(C(=O)Nc2ccccn2)oc2ccc(Br)cc12 | 28.4% |
| Cc1cc(O)c(C(=O)/C=C/c2c(F)c(F)c(F)c(F)c2F)c(=O)o1 | 12.5% |
| Cc1ccc(-c2nn(C(C)(C)C)c3ncnc(N)c23)cc1 | 90.7% (active) |
| CC(Sc1ccccc1F)C(=O)Nc1cccc(S(=O)(=O)N2CCOCC2)c1 (stereo not drawn) | 6.56% |
| CCOc1ccc(C(O)Cc2nc3ccccc3n2C)cc1 (stereo not drawn) | 32.1% |
| O=C(Nc1ccccc1C(F)(F)F)c1cc(-c2ccc(O)cc2)on1 | 32% |
| CC[C@@H](C)[C@H](NC(=O)CCc1c(C)c2cc3c4c(oc3c(C)c2oc1=O)CCCC4)C(=O)O | 17.7% |
| CCCNc1ncnc2sc(C)c(C)c12 | 55.9% (active) |
| N#C/C=C(/c1ccc(F)cc1)N1CCOCC1 | 6.72% |
| Cc1[nH]c(=O)c(C(=O)/C=C/c2ccccc2)c2c1CCCC2 | 28.3% |
| CC(OC(=O)c1cc2ccccc2[nH]1)C(=O)N(C)c1ccccc1 (stereo not drawn) | -0.144% |
| CC1CCN(C(=S)NC(=O)c2ccccc2Br)CC1 | 15.7% |
| Cc1cccc(N=C2SC(C)CN2C(=O)CN2C(=O)NC3(CCCC3)C2=O)c1 (stereo not drawn) | -3.71% |
| O=C(CCC(=O)c1cccs1)Nc1nc2ccccc2s1 | 3.03% |
| CCc1ccc(-c2nnn(Cc3nc4ccccc4s3)n2)cc1 | 31.8% |
| COc1ccc(Oc2coc3cc(OC(=O)c4cncc(Br)c4)ccc3c2=O)cc1 | 2.36% |
| O=C(/C=C/c1ccco1)Nc1ccc(Oc2ccccc2)cc1 | 22.4% |
| CC(C)Sc1ncnc2c1cnn2-c1ccccc1 | 50.5% (active) |
| O=[N+]([O-])c1c(NCCO)cc(Sc2nc3ccccc3s2)c2nonc12 | 55.2% (active) |

| Structure (SMILES) | inhibition |
| --- | --- |
| CCCC(=O)N=c1sc2cccc(F)c2n1C | 35.5% |
| Cn1c(=NC(=O)c2cnccn2)sc2ccccc21 | 25.1% |
| O=C(CN1C(=O)/C(=C\c2ccc(C(F)(F)F)cc2)Sc2ccccc21)NCc1ccco1 | -3.88% |
| CCOC(=O)C1CCN(C(=O)CC2C(=O)N(Cc3ccccc3)C(C)c3nc4ccccc4n32)CC1 (stereo not drawn) | -3.2% |
| CSc1ccc(CN(C)CC(=O)NCc2ccc(F)cc2)cc1 | 30.5% |
| CS(=O)(=O)N(Cc1nc2sc3c(c2c(=O)[nH]1)CCCC3)C1CCCCC1 | 19.1% |
| O=C(CSc1ccc([N+](=O)[O-])cn1)Nc1ccc(N2CCOCC2)cc1 | -5.97% |
| O=C(Oc1c(-c2ccco2)oc2ccccc2c1=O)c1cccnc1 | 54.3% (active) |
| Cc1ccc2cccc(S(=O)(=O)N3CCN(c4ccccc4F)CC3)c2n1 | 50.5% (active) |
| CCC(=O)c1cc(F)ccc1OCC(=O)Nc1ccc2c(c1)OCCO2 | 26.6% |
| CCNC(=O)c1cccc(NC(=O)C2CC(=O)N(CCc3ccccc3)C2)c1 (stereo not drawn) | 0.384% |
| Cc1c(C(=O)N2CCCc3ccccc32)oc2ccccc12 | 51.5% (active) |
| CCN(CC)C(=O)CSc1ncnc2c1cnn2-c1ccccc1 | 35.5% |
| COc1cc(NC(=O)CN2C(=O)NC(C)(c3ccc(OC(F)F)cc3)C2=O)cc(OC)c1OC (stereo not drawn) | 11.2% |
| Cc1c(Cl)c([N+](=O)[O-])nn1CCCC(=O)NC(C)c1ccccc1 (stereo not drawn) | 7.95% |
| CCCN(CCc1ccccc1)C1CCc2c(O)cccc2C1 (stereo not drawn) | 22.2% |
| Cc1ccc(OCc2nc3ccccc3n2C)cc1 | 62.3% (active) |
| Cc1ccnc(-n2sc3ccccc3c2=O)n1 | 6.74% |
| CC(Sc1ncnc2c1cnn2-c1ccccc1)C(=O)Nc1ccc(N2CCOCC2)cc1 (stereo not drawn) | 8.39% |
| O=C(CC(O)(C(F)(F)F)C(F)(F)F)Nc1ccc(Cl)c(Cl)c1 | 78.6% (active) |

| Structure (SMILES) | inhibition |
| --- | --- |
| COC(=O)c1ccc(S(=O)(=O)N(CCO)Cc2ccccc2)n1C | 4.79% |
| C/C(=N/OC(=O)c1ccc(Br)cc1)c1ccc(C)cc1 | 25.5% |
| Cn1c(N)c(C(=O)COC(=O)c2cccc(S(=O)(=O)N3CCOCC3)c2)c(=O)n(C)c1=O | 3.26% |
| COCCNc1cc(-c2ccccc2)nc2cc(-c3cccc(F)c3)nn12 | 32.2% |
| O=C1CC2(CCCC2)C(=O)N1CN1CCN(S(=O)(=O)c2ccc(F)cc2F)CC1 | 20.4% |
| CCCn1c(=O)c(C(=O)Nc2cc(C)ccn2)c(O)c2ccccc21 | 18.1% |
| Cc1noc(C)c1CSCC(=O)Nc1nc2ccc(Oc3ccccc3)cc2s1 | 9.07% |
| O=C(NC(=S)Nc1ncccn1)c1ccccc1Br | 6.12% |
| CN(C)/C=C1/Nc2ccccc2C1=O | 12% |
| CN(c1ccccc1)S(=O)(=O)c1ccc2[nH]c(=O)[nH]c2c1 | 25.4% |
| Cc1nc2ccccc2nc1N/N=C/c1ccc(O)cc1O | 2.73% |
| COC(=O)c1ccc(S(=O)(=O)NCc2ccccc2)n1C | 14.2% |
| CN(C(=O)c1ccccn1)c1nnc(-c2ccccn2)s1 | 9.46% |
| Cc1cc(NC(=O)c2ccc(F)cc2)ccc1NC(=O)c1ccco1 | 12.3% |
| CCCCNC(=O)C1(O)c2ccccc2NC(=O)N1c1ccc(Cl)cc1 (stereo not drawn) | 3.8% |
| Cc1cc(C)c(/C=C2\C(=O)Nc3ccccc32)[nH]1 | 55.4% (active) |
| CC(NCc1nc2ccccc2n1C)C12CC3CC(CC(C3)C1)C2 (stereo not drawn) | 30% |
| CC(C(=O)N=Nc1c(O)n(C)c2ccc(Br)cc12)n1cnc2ccccc2c1=O (stereo not drawn) | 7.45% |
